# HPGD block = inhibitors of human 15-hydroxyprostaglandin dehydrogenase (HPGD); purified HPGD, NADH fluorescence kinetic, PGE2 substrate; Potency, µM, without a hit: at the top dose activity change, negative = inhibition, most hits filed as inhibitors; 150,000 compounds, 4.3% hits; AID 894; also: potency is read from the fitted curve at half-maximal effect; % is scaled to controls: 0 for no effect and ±100 for the full control effect
# Target sequence (P15428 whole entry, looked up): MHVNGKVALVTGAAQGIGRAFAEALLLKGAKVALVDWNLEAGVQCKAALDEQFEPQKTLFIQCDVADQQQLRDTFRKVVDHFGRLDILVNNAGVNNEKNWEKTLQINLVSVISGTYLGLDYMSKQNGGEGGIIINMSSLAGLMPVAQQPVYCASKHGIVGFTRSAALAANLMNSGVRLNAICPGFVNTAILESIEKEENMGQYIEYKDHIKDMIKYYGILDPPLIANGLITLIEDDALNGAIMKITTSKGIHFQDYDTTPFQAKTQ
#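 20 nM HPGD preincubated 15 min at room temperature with compound in 50 mM Tris-HCl pH 8, 0.01% Tween 20. Started with 1 mM NAD+ and 30 uM prostaglandin E2; NADH fluorescence (360/450 nm) read 5 times over 30-s intervals, last minus first.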
# HTT ATP protect = protects HTT-Q103 PC12 cells, measured by ATP; PC12 HTT-Q103 induced, cytoprotection, ATP luminescence, 40 h; Potency, µM (titrated, usually from 56.4 µM), for inactives: cytoprotection (ATP increase), actives largely listed as activators; 230,000 compounds, 0.14% hits; active = well fitted curve in the direction sought with a large enough effect; inconclusive = small, poorly fitted or top-dose-only effect, or another doubt; inactive = no such curve, though single readings can be large; an effect the other way counts as inactive or inconclusive; also: potency is read from the fitted curve at half-maximal effect; % of control where 0% means no effect; nearly all actives have a fitted effect of over 45% in size
#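 Rat PC12, Q103 Htt exon1-GFP fusion, ecdysone promoter; tebufenozide inducer 100 nM final; compound titration; qHTS, 1500 cells/well; ATPlite luminescent read.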
# RGS12 GoLoco inh = blocks human Gai1 binding to RGS12 GoLoco peptide, red readout; Potency, µM (titrated, usually from 61.6 µM), without a hit: at the top dose activity, negative = inhibition, most hits filed as inhibitors; Gai1:RGS12 GoLoco peptide FP, rhodamine, 10 min; AID 880; P63096; 230,000 compounds, 0.44% hits; active = well fitted inhibition curve with a large enough effect, not every such curve was filed as active; inactive = no such curve, though single readings can be large or run the other way; also: potency is read from the fitted curve at half-maximal effect; % is scaled to controls: 0 for no effect and ±100 for the full control effect; nearly all actives have a fitted effect of over 30% in size
# PNC assembly inh = inhibitors of perinucleolar compartment assembly. PC3M PTB-GFP, PNC prevalence imaging, 16 h; active compounds read low. activity change (PNC), negative = inhibition, % at 10 µM. AID 2417. 140,000 compounds, 3.1% hits;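 active = readout at or below -70, meaning at least 70% loss of cells showing the perinucleolar compartment, a nuclear body marking cancer cells; inconclusive = readout between -30 and a set limit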;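 also: plate controls were DMSO wells for no effect and camptothecin positive control wells for full effect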
#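 PC3M cells stably expressing PTB-GFP, 750–1000 cells/well, treated 16 h at 37 °C with compound (23 nl of library stock), in duplicate. After paraformaldehyde fixation and Hoechst stain, imaged at 20x; PNC prevalence scored by image analysis.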
# HttQ103 aggreg = inhibitors of mutant huntingtin aggregate formation in PC12 cells. AID 1688. PC12 HttQ103-GFP aggregates, Acumen cytometry, 40 h. 220,000 compounds, 1.1% hits. Potency, µM (doses to about 46.1 µM), for inactives: top-dose activity change, negative = inhibition, most hits filed as inhibitors; active = well fitted curve in the direction sought with a large enough effect; inconclusive = small, poorly fitted or top-dose-only effect, or another doubt; inactive = no such curve, though single readings can be large; an effect the other way counts as inactive or inconclusive; also: potency is read from the fitted curve at half-maximal effect; % is scaled to controls: 0 for no effect and ±100 for the full control effect; nearly all actives have a fitted effect of over 60% in size
#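 Compounds (qHTS titration) were added to PC12 cells expressing an ecdysone-driven HTT exon 1 Q103–GFP fusion after induction with 100 nM tebufenozide. Aggregate formation was measured as GFP objects in cell lysates.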
# ALDH1A1 block = ALDH1A1 (human) enzyme inhibition. Purified ALDH1A1, NADH fluorescence, propionaldehyde substrate. Potency, µM (titrated, usually from 75.3 µM), without a hit: at the highest dose activity, negative = inhibition, hits mostly inhibitors. AID 1030. 220,000 compounds, 7.3% hits;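 also: potency is read from the fitted curve at half-maximal effect; plate controls were no enzyme wells and a reference inhibitor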
# Target sequence (P00352 whole entry, looked up): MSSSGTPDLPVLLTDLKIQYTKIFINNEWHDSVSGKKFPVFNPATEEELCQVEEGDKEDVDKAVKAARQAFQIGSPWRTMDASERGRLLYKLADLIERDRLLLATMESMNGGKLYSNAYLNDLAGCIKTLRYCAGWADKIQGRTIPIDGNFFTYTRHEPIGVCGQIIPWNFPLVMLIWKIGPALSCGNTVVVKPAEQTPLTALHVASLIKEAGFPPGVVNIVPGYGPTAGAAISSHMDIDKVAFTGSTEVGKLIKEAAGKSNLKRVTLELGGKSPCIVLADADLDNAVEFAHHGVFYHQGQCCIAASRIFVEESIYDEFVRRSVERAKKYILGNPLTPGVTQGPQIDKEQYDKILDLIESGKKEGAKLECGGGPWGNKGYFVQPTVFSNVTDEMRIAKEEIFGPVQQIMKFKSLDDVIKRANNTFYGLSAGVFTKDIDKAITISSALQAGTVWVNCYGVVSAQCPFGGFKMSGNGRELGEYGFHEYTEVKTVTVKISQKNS
# Starred values were filed as active, the others as inactive; ? = inconclusive; nt = no result shown; [ ] = remark or other dose. This is a sample that favours compounds with a hit; in the whole collection about 11% have one here. Unless noted, calls follow the shape of the dose curve; as a rule, active = well fitted inhibition curve with a large enough effect (not every such curve was filed as active); inconclusive = small, poorly fitted or top-dose-only effect, or another doubt; inactive = no such curve, though single readings can be large or run the other way.
SMILES,HPGD block,HTT ATP protect,RGS12 GoLoco inh,PNC assembly inh,HttQ103 aggreg,ALDH1A1 block
[O]=[Bi][O]C(=O)[O][Bi]=[O],nt,20%,-8%,nt,14%,nt
CCOc1ccccc1NC=C1C(=O)OC(C)(C)OC1=O,-24%,-6%,-13%,61,-4%,2.2µM*
CC(C)Oc1cccc(C(=O)Nc2ccccc2N2CCOCC2)c1,-13%,-11%[10 µM],13%,5,25%,?
CNC(CC(=O)c1ccc([N+](=O)[O-])cc1)C(Cl)(Cl)Cl (stereo not given),10µM*,-24%[10 µM],29%,20,5%,0.56µM*
O=c1c(-c2cccs2)nc2cnc(N3CCOCC3)nc2n1CCc1ccccc1,nt,-1%,13%,nt,nt,?
Clc1ccc(OCCCn2cncn2)cc1Cl,-7%,4%,-23%,-19,-3%,11µM*
Cc1ccc(S(=O)(=O)NNC(=O)c2sc3nc(C)cc(C)c3c2-n2cccc2)cc1,-5%,18%[10 µM],1%,-90*,0%,0.14µM*
O=C(Nc1cccc(F)c1)N1CC[C@@]2(CCCN(C(=O)c3cccc(F)c3)C2)C1,-4%,-32%,-6%,nt,nt,8%
Nc1c(NCc2ccccc2)c2ccccc2oc1=O,?,-8%,6%,8,-19%,22µM*
COC(CNC(=O)c1ccc2c3c(onc13)-c1ccccc1C2=O)OC,nt,-37%[10 µM],10µM*,nt,-3%[9.22 µM],nt
Cc1nn(-c2ccccc2)c(C)c1NC(=O)COc1ccc(F)cc1Cl,-16%,nt,-5%,-102*,10%,?
O=C(Nc1ccc(C(=O)N2CCCCC2)cc1)C1CCCCC1,2µM*,-1%,-1%,56,-2%,?
O=C(/C=C/c1ccccc1)N/C(=C/c1ccccc1)C(=O)NCCCO,-1%,-2%[10 µM],-2%,-2,-1%,3%
N#Cc1c(-c2cccc(F)c2)cc(-c2ccccc2)nc1Br,18µM*,-27%,-14%,27,-1%,-3%
CCc1ccc(C(O)(c2ccccc2OC)C(CN2CCOCC2)c2ccccc2)cc1 (stereo not given),nt,-104%,-20%,nt,11µM*,5%
Cc1cc2c(ncn2Cc2ccccc2)c([N+](=O)[O-])c1C,20µM*,8%,3%,-27,3%,?
Cc1ccc(S(=O)(=O)Cn2nnnc2CN2CCCC3(CCCCC3)C2)cc1,-13%,13%[10 µM],11%,15,?,16µM*
Oc1ccccc1/C=N/Nc1ccnc(SCc2ccccc2)n1,28µM*,-68%[10 µM],-7%,?,6%,-2%
Cc1ccc(Cn2nnnc2CN2CCC(O)(c3ccccc3F)CC2)cc1,-10%,-7%[10 µM],5%,-100*,4%,?
O=C(CSc1nnnn1-c1ccccc1)NC(=O)Nc1ccc2c(c1)OCCO2,-7%,-26%,0%,-11,13%,?
FC(F)(F)c1ccccc1NC(=S)NN=C1CCCCCC1,nt,-113%,-4%,nt,26%,28µM*
Fc1ccc(N2CCN(c3nc(CN4CCOCC4)nc4scc(-c5ccccc5)c34)CC2)cc1,nt,-50%,0%,nt,18µM*,11%
Nc1ccc2c(c1)C(=O)c1ccccc1C2=O,-8%,-41%,31%,nt,nt,?
Cc1noc(NS(=O)(=O)c2ccc(NC(=O)C34CC5CC(C3)CC(n3cnc(Br)n3)(C5)C4)cc2)c1C,-5%,nt,7%,?,10%,3%
O=C1OC(CO)C(O)C(O)C1O (stereo not given),-5%,?,6%,nt,0%,-4%
SMILES,HPGD block,HTT ATP protect,RGS12 GoLoco inh,PNC assembly inh,HttQ103 aggreg,ALDH1A1 block
CC(SCC(=O)NC(C)C1CC2CCC1C2)C(=O)O (stereo not given),-8%,0.89µM*,0%,26,16%,-8%
O=C(N/N=C/c1ccccc1)c1ccc(N2CCOCC2)c([N+](=O)[O-])c1,-26%,nt,11%,-23,11%,?
Cc1noc(C)c1C(=O)N1CCC2(CCCN(c3ccccc3)C2)CC1,-6%,-27%,28%,nt,nt,-6%
CCn1c(SCC(=O)N/N=C/c2cc(OC)c(OC)c(OC)c2)nc2ccccc21,-3%,-2%[10 µM],0%,-16,19%,25µM*
CC(=O)O[C@H]1C2OC(=O)C(C)=C2[C@@H]2OC(=O)[C@]3(CCC4OC41C)OC23 (stereo not given in full),-7%,nt,3%,-119*,25%,0%
Cn1c(=S)c2[nH]c(SCc3cccnc3)nc2n(C)c1=O,4µM*,3%[10 µM],-10%[14.2 µM],nt,nt,?
COc1ccc(-c2nc3cnc(Oc4cccc(Cl)c4)nc3n(C3CC3)c2=O)cc1,nt,-3%,0%,nt,nt,?
Cc1ccc2nc3ccc(N4CCN(C)CC4)nn3c(=O)c2c1,-23%,-53%,9%,-18,8%,?
CCCc1n(CC(O)COC2CCCCC2)c2ccccc2[n+]1C (stereo not given),nt,12%[10 µM],7%,nt,-5%[9.22 µM],-1%
COc1ccc2[nH]cc(CCNc3ncncc3-c3c(C)noc3C)c2c1,nt,?,9%,nt,nt,2%
CCCCC(=O)NCc1ccc2c(c1)cc(C)n2C,1.1µM*,-6%,11%,-10,9%,-5%
Cc1ccc(-c2nnc(CSc3nncn3N)o2)cc1,10%,-15%[10 µM],-4%,-21,8%,-20%
O=C(NNC(=S)NCc1ccco1)c1ccc(Cl)s1,0%,4%,6%,7,?,-12%
COc1ccc(-c2nc3ccccc3c(C(=O)Nc3ccc(S(=O)(=O)Nc4cc(C)on4)cc3)c2C)cc1,-22%,-20%,-7%,20,-29%,-4%
Cc1ccc(NC(=S)N(CCN(C)C)Cc2cc3cc(C)ccc3[nH]c2=O)cc1,nt,14%[10 µM],6%,nt,5%[9.22 µM],-6%
Oc1c(C(c2ccccn2)N2CCCCC2)cc(Cl)c2cccnc12 (stereo not given),nt,-141%,-2%,nt,25µM*,?
Cc1nc2ccccc2c(=O)n1NC(=O)Nc1ccccc1,3%,-13%[1.9 µM],5%,44,15%,8%
N#CC1=C(N)SC(N)=C(C#N)C1c1ccnc2ccccc12,16µM*,-12%[0.074 µM],37%,-14,5%,?
Cc1nc2c(c(C)c1C#N)C(=O)c1ccccc1-2,-6%,7%[10 µM],4%,-96*,8%,12%
CCO[C@H]1OC(C(=O)NC2CC2)=C[C@@H](c2coc3ccccc3c2=O)[C@@H]1CCCO,nt,13%[10 µM],-6%,nt,-6%[9.22 µM],-4%
CC(=O)Nc1ccc(/C=N/N2CCCCC2)cc1,nt,-2%,10%,nt,-12%,-3%
Cc1cc(C(=O)COC(=O)c2ccc([N+](=O)[O-])o2)c(C)n1CC1CCCO1 (stereo not given),nt,-48%,0%,nt,15%,16µM*
O=C(CSC1=NCCS1)NC(c1ccccc1)c1ccccc1,-6%,-6%[10 µM],11%,-19,26%,-3%
COc1cccc(-c2cc(C(F)(F)F)n3nc(C(=O)N4CCCCC4c4cccnc4)cc3n2)c1 (stereo not given),nt,-80%,0%,nt,?,22µM*
